According to PubChem BioAssay AID1159580 (chemical genetic matrix, 2015):
Where “and” joins values, the source holds several entries; their conditions need not be identical. Equal entries are not always repeated. Screen size: about 5,500 compounds; about 2,000 (36%) were called active. About 18% were inconclusive and are not listed. No stated cut-off is given here; in the data, active means normalized growth mostly below about 0.91 (no sharp cut-off); inconclusive means no clear call, values can overlap the other calls; inactive means mostly above about 0.92. The list shows a part of the results.

Test: chemical genetic growth profiling, strain panel (AID 1159580);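 further: tested at 20 µM; growth read once vehicle control cultures reached saturation at 30 °C; 1 = growth at the plate median or of vehicle wells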
Details: S. cerevisiae deletion strains, growth OD
[1] = locus YGR229C, strain SMI1, stronger effect = lower value
[2] = locus YNL322C, strain KRE1, stronger effect = lower value

Measured: normalized growth

O=C(O)CP(=O)(O)O
inactive: locus YAL040C, strain CLN3, stronger effect = lower value 1 | locus YCL061C, strain MRC1 (second series), stronger effect = lower value 1 | locus YDR363W, strain ESC2, stronger effect = lower value 1.01 | locus YER002W, strain NOP16, stronger effect = lower value 1.01 | [1] 1.02 | locus YNL175C, strain NOP13, stronger effect = lower value 1.02 | locus YNL197C, strain WHI3, stronger effect = lower value 1.01 | locus YNL224C, strain SQS1, stronger effect = lower value 0.993 | [2] 1.01 | locus YOR083W, strain WHI5 (second series), stronger effect = lower value 1.01

O=C(O)P(=O)(O)O
0.898 (active) and 1.05 (inactive): locus YHR030C, strain SLT2, stronger effect = lower value
active: locus YKR001C, strain vps1, stronger effect = lower value 0.894 | locus YMR307W, strain GAS1, stronger effect = lower value 0.443
inactive: locus YAL013W, strain DEP1, stronger effect = lower value 0.961 | locus YAL021C, strain ccr4, stronger effect = lower value 1.01 | locus YAL026C, strain drs2, stronger effect = lower value 0.979 | locus YAL030W, strain snc1, stronger effect = lower value 0.985 | locus YBL061C, strain skt5, stronger effect = lower value 0.984 | locus YBR009C, strain hhf1, stronger effect = lower value 1.01 | locus YBR021W, strain FUR4, stronger effect = lower value 0.994 | locus YBR023C, strain chs3, stronger effect = lower value 0.969 | locus YBR171W, strain sec66, stronger effect = lower value 0.994 | locus YBR229C, strain ROT2, stronger effect = lower value 0.996 | locus YBR231C, strain swc5, stronger effect = lower value 0.958 | locus YBR279W, strain paf1, stronger effect = lower value 0.981 | locus YCL011C, strain gbp2, stronger effect = lower value 0.982 | locus YCL016C, strain dcc1, stronger effect = lower value 0.998 | locus YCL029C, strain bik1, stronger effect = lower value 0.969 | locus YCL069W, strain vba3, stronger effect = lower value 1 | locus YCR088W, strain abp1, stronger effect = lower value 0.984 | locus YDL005C, strain med2, stronger effect = lower value 0.968 | locus YDL035C, strain GPR1, stronger effect = lower value 1 | locus YDL040C, strain nat1, stronger effect = lower value 0.984 | locus YDL074C, strain BRE1, stronger effect = lower value 0.892 | locus YDL101C, strain DUN1, stronger effect = lower value 0.964 | locus YDL134C, strain PPH21, stronger effect = lower value 1.01 | locus YDL185W, strain tfp1, stronger effect = lower value 0.932 | locus YDL192W, strain arf1, stronger effect = lower value 0.961 | locus YDR001C, strain nth1, stronger effect = lower value 0.976 | locus YDR069C, strain doa4, stronger effect = lower value 0.983 | locus YDR101C, strain arx1, stronger effect = lower value 0.983 | locus YDR137W, strain rgp1, stronger effect = lower value 0.984 | locus YDR150W, strain NUM1, stronger effect = lower value 0.986 | locus YDR159W, strain sac3, stronger effect = lower value 0.963 | locus YDR162C, strain NBP2, stronger effect = lower value 0.902 | locus YDR195W, strain ref2 0.955 | locus YDR297W, strain sur2, stronger effect = lower value 0.992 | locus YDR318W, strain mcm21, stronger effect = lower value 0.976 | locus YDR334W, strain swr1, stronger effect = lower value 0.988 | locus YDR335W, strain msn5, stronger effect = lower value 0.991 | locus YDR388W, stronger effect = lower value 0.967 | locus YDR392W, strain spt3, stronger effect = lower value 0.977 | locus YDR502C, strain sam2, stronger effect = lower value 0.957 | locus YEL003W, strain gim4, stronger effect = lower value 0.984 | locus YEL037C, strain rad23, stronger effect = lower value 0.99 | locus YEL061C, strain CIN8 (second series), stronger effect = lower value 0.975 | locus YEL061C, strain CIN8, stronger effect = lower value 0.984 | locus YER015W, strain faa2, stronger effect = lower value 0.984 | locus YER016W, strain bim1, stronger effect = lower value 0.983 | locus YER110C, stronger effect = lower value 0.936 | locus YER111C, strain swi4, stronger effect = lower value 0.98 | locus YER155C, strain BEM2 (second series), stronger effect = lower value 0.935 | locus YER155C, strain BEM2, stronger effect = lower value 0.983 | locus YER167W, strain BCK2, stronger effect = lower value 0.98 | locus YFR010W, strain ubp6, stronger effect = lower value 0.965 | locus YGL078C, strain dbp3, stronger effect = lower value 0.986 | locus YGL086W, strain mad1, stronger effect = lower value 0.965 | locus YGL167C, strain pmr1, stronger effect = lower value 0.984 | locus YGL173C, strain kem1, stronger effect = lower value 0.992 | locus YGL227W, strain vid30, stronger effect = lower value 0.982 | locus YGL240W, strain doc1, stronger effect = lower value 0.964 | locus YGL248W, strain PDE1, stronger effect = lower value 0.94 | locus YGL253W, strain hxk2, stronger effect = lower value 0.985 | locus YGR078C, strain PAC10, stronger effect = lower value 0.93 | locus YGR135W, strain pre9, stronger effect = lower value 0.945 | [1] 0.886 | locus YGR252W, strain gcn5, stronger effect = lower value 0.911 | locus YHR013C, strain ard1, stronger effect = lower value 0.985 | locus YHR027C, strain rpn1, stronger effect = lower value 0.999 | locus YHR079C, strain IRE1 (second series), stronger effect = lower value 0.963 | locus YHR079C, strain IRE1, stronger effect = lower value 1.05 | locus YHR094C, strain hxt1, stronger effect = lower value 0.982 | locus YHR129C, strain ARP1, stronger effect = lower value 0.973 | locus YHR142W, strain chs7, stronger effect = lower value 0.978 | locus YHR200W, strain rpn10, stronger effect = lower value 0.96 | locus YIL066C, strain RNR3, stronger effect = lower value 0.999 | locus YIL073C, strain SPO22, stronger effect = lower value 0.868 | locus YIL125W, strain kgd1, stronger effect = lower value 0.979 | locus YIR030C, strain dcg1, stronger effect = lower value 0.959 | locus YJL092W, strain hpr5, stronger effect = lower value 0.982 | locus YJL095W, strain BCK1 (second series), stronger effect = lower value 0.993 | locus YJL115W, strain asf1, stronger effect = lower value 0.986 | locus YJL129C, strain trk1, stronger effect = lower value 0.984 | locus YJL134W, strain LCB3, stronger effect = lower value 0.985 | locus YJL154C, strain vps35, stronger effect = lower value 0.977 | locus YJL164C, strain tpk1, stronger effect = lower value 1 | locus YJL166W, strain qcr8, stronger effect = lower value 0.978 | locus YJL168C, strain set2, stronger effect = lower value 0.97 | locus YJL187C, strain SWE1 (second series), stronger effect = lower value 0.942 | locus YJL187C, strain SWE1, stronger effect = lower value 0.965 | locus YJR043C, strain POL32, stronger effect = lower value 0.972 | locus YJR066W, strain TOR1, stronger effect = lower value 0.982 | locus YJR075W, strain HOC1, stronger effect = lower value 0.926 | locus YKL009W, strain mrt4, stronger effect = lower value 0.931 | locus YKL068W, stronger effect = lower value 0.969 | locus YKL085W, strain MDH1 (second series), stronger effect = lower value 0.96 | locus YKL085W, strain MDH1, stronger effect = lower value 0.96 | locus YKL160W, strain elf1, stronger effect = lower value 0.995 | locus YKL190W, strain CNB1, stronger effect = lower value 0.981 | locus YKR026C, strain gcn3, stronger effect = lower value 0.977 | locus YKR091W, strain srl3, stronger effect = lower value 0.986 | locus YLL001W, strain dnm1, stronger effect = lower value 0.991 | locus YLL026W, stronger effect = lower value 1 | locus YLL041C, strain sdh2, stronger effect = lower value 0.989 | locus YLR027C, strain aat2, stronger effect = lower value 0.974 | locus YLR039C, strain RIC1, stronger effect = lower value 0.855 | locus YLR058C, strain SHM2, stronger effect = lower value 0.97 | locus YLR102C, strain apc9, stronger effect = lower value 0.977 | locus YLR113W, strain HOG1, stronger effect = lower value 1.07 | locus YLR221C, strain rsa3, stronger effect = lower value 0.975 | locus YLR258W, strain gsy2, stronger effect = lower value 1 | locus YLR262C, strain YPT6 (second series), stronger effect = lower value 0.967 | locus YLR262C, strain YPT6, stronger effect = lower value 0.842 | locus YLR268W, strain sec22, stronger effect = lower value 0.949 | locus YLR320W, strain mms22, stronger effect = lower value 0.967 | locus YLR330W, strain CHS5, stronger effect = lower value 0.957 | locus YLR342W, strain FKS1 (second series), stronger effect = lower value 0.897 | locus YLR342W, strain FKS1, stronger effect = lower value 0.981 | locus YLR357W, strain rsc2, stronger effect = lower value 0.972 | locus YLR370C, strain arc18, stronger effect = lower value 0.995 | locus YLR371W, strain rom2, stronger effect = lower value 0.982 | locus YLR384C, strain iki3, stronger effect = lower value 1 | locus YLR418C, strain cdc73, stronger effect = lower value 0.91 | locus YML016C, strain PPZ1, stronger effect = lower value 0.984 | locus YML032C, strain rad52, stronger effect = lower value 0.977 | locus YML120C, strain ndi1, stronger effect = lower value 0.98 | locus YML124C, strain tub3, stronger effect = lower value 0.981 | locus YMR058W, strain fet3, stronger effect = lower value 0.983 | locus YMR078C, strain ctf18, stronger effect = lower value 0.956 | locus YMR125W, strain sto1, stronger effect = lower value 0.986 | locus YMR129W, stronger effect = lower value 0.984 | locus YMR205C, strain PFK2, stronger effect = lower value 0.975 | locus YMR223W, strain ubp8, stronger effect = lower value 0.95 | locus YMR231W, strain pep5, stronger effect = lower value 0.993 | locus YMR263W, strain SAP30, stronger effect = lower value 0.938 | locus YNL067W, strain RPL9B, stronger effect = lower value 0.923 | locus YNL071W, strain lat1, stronger effect = lower value 0.99 | locus YNL128W, strain TEP1, stronger effect = lower value 0.925 | locus YNL153C, strain GIM3, stronger effect = lower value 0.968 | locus YNL183C, strain NPR1, stronger effect = lower value 0.975 | locus YNL209W, strain ssb2, stronger effect = lower value 0.983 | locus YNL233W, strain BNI4, stronger effect = lower value 0.923 | locus YNL248C, strain rpa49, stronger effect = lower value 0.981 | locus YNL250W, strain rad50, stronger effect = lower value 0.956 | locus YNL271C, strain bni1, stronger effect = lower value 0.966 | locus YNL298W, strain CLA4, stronger effect = lower value 0.976 | locus YNL307C, strain MCK1, stronger effect = lower value 0.962 | locus YNL322C, strain KRE1 (second series), stronger effect = lower value 0.981 | [2] 0.974 | locus YNR049C, strain mso1, stronger effect = lower value 0.987 | locus YNR052C, strain pop2, stronger effect = lower value 0.971 | locus YOL012C, strain htz1 0.927 | locus YOL147C, strain pex11, stronger effect = lower value 0.976 | locus YOR001W, strain rrp6, stronger effect = lower value 0.981 | locus YOR061W, strain CKA2, stronger effect = lower value 0.98 | locus YOR069W, strain VPS5, stronger effect = lower value 0.986 | locus YOR070C, strain gyp1, stronger effect = lower value 0.988 | locus YOR080W, strain dia2, stronger effect = lower value 0.987 | locus YOR083W, strain WHI5, stronger effect = lower value 0.995 | locus YOR106W, strain vam3, stronger effect = lower value 0.983 | locus YOR136W, strain idh2, stronger effect = lower value 0.968 | locus YOR144C, strain elg1, stronger effect = lower value 0.977 | locus YOR184W, strain ser1, stronger effect = lower value 0.941 | locus YOR231W, strain MKK1, stronger effect = lower value 1.04 | locus YOR265W, strain rbl2, stronger effect = lower value 0.996 | locus YOR270C, strain vph1, stronger effect = lower value 0.961 | locus YOR290C, strain snf2, stronger effect = lower value 0.997 | locus YOR316C, strain cot1, stronger effect = lower value 0.974 | locus YPL051W, strain arl3, stronger effect = lower value 1.01 | locus YPL055C, strain LGE1, stronger effect = lower value 0.948 | locus YPL078C, strain atp4, stronger effect = lower value 1 | locus YPL106C, strain sse1, stronger effect = lower value 0.978 | locus YPL240C, strain hsp82, stronger effect = lower value 0.985 | locus YPL241C, strain CIN2, stronger effect = lower value 0.986 | locus YPL256C, strain CLN2, stronger effect = lower value 1.07 | locus YPR119W, strain clb2, stronger effect = lower value 0.963 | locus YPR141C, strain kar3, stronger effect = lower value 0.958 | locus YPR163C, strain tif3, stronger effect = lower value 0.989 | locus YPR167C, strain met16, stronger effect = lower value 0.963 | strain wtn01, stronger effect = lower value 0.964
0.738 (active) and 1.03 (inactive): locus YJL095W, strain BCK1, stronger effect = lower value
